Results on 40 compounds are retold here after PubChem BioAssay (NCI).

About 83,000 compounds went through this panel and 20% of them were active in at least one assay; those are over-represented in the sample as a whole.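 The endpoint reported here, percent growth, reads 100 for growth as untreated, 0 for no net growth and -100 for all cells dead.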 Active and inactive are the calls of the source.

This experiment concerns UACC-62 melanoma. The experiment is described as follows: NCI-60 one-dose screen, 48 h (100 = growth as untreated, 0 = no growth, -100 = all killed). The following applies: 10 µM unless noted. The method, then:
Growth inhibition of the UACC-62 human tumor cell line is measured as a screen for anti-cancer activity. Cells are grown in 96 well plates and exposed to the test compound for 48 hours. Compounds are tested at a single concentration, which is 10^-5 M for most compounds. The reported endpoint is percent growth (GI% or GIPRCNT), where numbers from 0 - 100% represent growth inhibition, and numbers from -100% - 0 represent cell death. For example, a value of 40 represents 60% growth inhibition. A value of 0 means no net growth occurred over the course of the experiment. A value of -40 indicates 40% of cells at the beginning of the experiment died by the end of the experiment. A value of -100 means all cells are dead at the end of the experiment.
NCI-60 Human Tumor Cell Lines Screen was performed using the standard one-dose NCI protocol, which is described in more detail at https://dtp.cancer.gov/discovery_development/nci-60/default.htm.
Compounds with GIPRCNT values below 10 were considered active. Activity score was based on GIPRCNT using the following formula: […]
Score is 0 for GIPRCNT values of 100 or above, 50 for GIPRCNT values of 0, and 100 for GIPRCNT values of -100.
`COc1ccc(-c2nc3ccc(-c4nnc(SCC(=O)Nc5ccc(C(C)=O)cc5)o4)cc3[nH]2)cc1`: the growth was 96% (inactive).

For the compound `Cc1cc(=O)oc2cc(OCCCOc3ccc(/C=C/C(=O)Nc4ccc(Cl)cc4)cc3)ccc12`, the growth was 75.7% (inactive).

Regarding `Clc1ccc(-c2cn3cc(Cc4ccc(Cl)c(Cl)c4)sc3n2)cc1`, the growth was 18.2% (inactive).

Regarding `N#Cc1nc(-c2ccccc2)oc1N1CC[C@@H](CO)C1`, the growth was 92.4% (inactive).

With `O=C(CN1CCOCC1)NNc1ncnc2ccccc12`, the growth is 83.1% (inactive).

On to `COc1cc(OC)c(S(=O)(=O)NNC(=O)c2ccncc2)cc1C(=O)/C=C/c1ccc(C)cc1`, for which the growth is 76.2% (inactive).

Take `Nc1cc(-c2c[nH]c3ccc(F)cc23)nc2cc(-c3c[nH]c4ccc(F)cc34)nn12`: the growth is 104% (inactive).

Turning to `N#Cc1c(-c2ccc(Cl)cc2)nc(SCc2ccc([N+](=O)[O-])cc2)nc1N1CCNCC1`, the growth is 12.5% (inactive).

Turning to `O=C1C2=C(C(=O)c3c(O)cccc31)C(c1ccco1)c1sc(=O)[nH]c1S2` (stereo not given), the growth is -74.9% (active).

`CCN(CC)c1ccc(C=O)c(OCc2cn(CC(=O)Nc3ccc(Cl)cc3)nn2)c1`: the growth was 58% (inactive).

`CN1C(=S)N(C)C2C1NN=C1SC(c3ccccc3)=CC(=O)N12` (stereo not given): the growth is 78.3% (inactive).

Turning to `CCOC(=O)c1sc(NCC(=O)Nc2cccc([N+](=O)[O-])c2)c(C(=O)OCC)c1C`, the growth was -72.4% (active).

On to `COc1ccc(NC2=C(Cl)C(=O)C(C)=C(C)C2=O)cc1OC`, for which the growth is 81.2% (inactive).

On to `Cc1ccc2ccc3ccc(C)nc3c2n1.Cc1ccc2ccc3ccc(C)nc3c2n1.Oc1c(Cl)cc(Cl)c2ccc(CN3CCCCC3)nc12.[Ru]`, for which the growth was -74% (active).

On to `COc1cc(-c2nc3ccc(-c4nnc(SCC(=O)Nc5ccc(C(=O)/C=C/c6ccc(Cl)cc6)cc5)o4)cc3[nH]2)cc(OC)c1OC`, for which the growth was 84% (inactive).

With `COc1ccc(Cc2nn(CC(=O)N/N=C/c3ccc(Cl)cc3)c(=O)c3c(C)noc23)cc1`, the growth is 99.2% (inactive).

As for `Clc1ccc2c(OCCCN3CCOCC3)c3oc4ccccc4c3nc2c1`, the growth was 33.6% (inactive).

Take `C/C(=N\NC(N)=O)c1c(O)sc(=O)[nH]c1=O`: the growth was 92.6% (inactive).

In the case of `Cc1nc(-c2cc3ccccc3oc2=O)ccc1C(=O)/C=C/c1ccccn1`, the growth was 71.1% (inactive).

Consider `CC(C)(C)Nc1nc2c(OCCc3ccccc3)cccn2c1-c1ccccc1Cl`, for which the growth was -42.1% (active).

Take `COc1ccc(/C=N/NC(=O)c2[nH]c3ccc(Br)cc3c2-c2ccccc2)o1`: the growth is 43.7% (inactive).

For `CN(C)CCCNc1c2ccc(Cl)cc2nc2c1oc1ccc(Cl)cc12`, the growth is 12.6% (inactive).

On to `COc1cc(/C=C/C(=O)c2ccccc2)ccc1Oc1nc(NCCO)nc(N2CCOCC2)n1`, for which the growth is 92.9% (inactive).

`COc1cc2nc(-c3ccc(C(F)(F)F)cc3)cc(OCCCNCC3CCCO3)c2cc1OC` (stereo not given): the growth was -22.1% (active).

As to `CSCCC(C(=O)O)N1C(=O)/C(=C/c2ccc(O)c(O)c2)SC1=S` (stereo not given), the growth was 93.7% (inactive).

With `O=C1[C@H]2Cc3c([nH]c4ccccc34)[C@@H](c3ccc(Br)cc3)N2C(=O)CN1C1CCN(Cc2ccccc2)CC1`, the growth was 84% (inactive).

For the compound `CCN1CCN(S(=O)(=O)c2oc(-c3ccc(Cl)cc3)nc2C#N)CC1`, the growth was 88.7% (inactive).

Regarding `Oc1c(Cl)cc(Cl)c2ccc(CN3CCCCC3)nc12`, the growth was 4.28% (active).

Regarding `COC(=O)C(Cc1ccccc1)NS(=O)(=O)/N=C1\NC(=O)NC1=C(Cl)Cl` (stereo not given), the growth was 78.8% (inactive).

As to `CC(C)(O)c1cncc(-c2ccc3ncnc(N4CCc5cc(F)c(Cl)cc54)c3c2)c1`, the growth was 5.48% (active).

As for `COc1cccc(-c2nn(-c3ccccc3)cc2-c2ccnc(N3CCN(C(=O)Nc4ccc(F)cc4)CC3)c2)c1`, the growth was 43.8% (inactive).

As for `O=c1/c(=C\c2ccc(-c3ccccc3)o2)sc2nc(-c3ccccc3)nn12`, the growth was 98.7% (inactive).

On to `N#Cc1c(-c2ccc(Cl)cc2)nc(SCc2ccc(F)cc2)nc1N1CCNCC1`, for which the growth was 95% (inactive).

Take `CO/N=C1\CCc2c(sc(NC(=O)c3cccc(C(F)(F)F)c3)c2C(N)=O)C1`: the growth was 76.8% (inactive).

Regarding `Clc1ccc2oc3c(OCCCn4ccnc4)c4ccccc4nc3c2c1`, the growth was 83.1% (inactive).

As to `CCCCN1C(=O)/C(=c2\sc3n(c2=O)C2C(NN=3)N(CC)C(=O)N2CC)c2cc(Cl)ccc21` (stereo not given), the growth was 47.5% (inactive).

Turning to `Cn1c(SCC(=O)c2cccs2)nc2ccccc2c1=O`, the growth is 92.6% (inactive).

Regarding `O=C(c1ccc(O)cc1)C1[C@H](c2ccc(Cl)cc2)[C@@H](c2ccccc2)NC12C(=O)Nc1ccc(Cl)cc12` (stereo not given in full), the growth was 53.6% (inactive).

As to `CN(C)c1ccc(/C=C2\Cc3c(F)ccc(Br)c3C2=O)cc1`, the growth is 83.3% (inactive).

For the compound `COc1ccc(-c2nn3c(-c4ccccc4F)nnc3s2)cc1`, the growth was 51.1% (inactive).
